Measurements published in PubChem BioAssay AID1159580 (chemical genetic matrix, 2015).
“And” between values parts separate entries of the source, which are not always exact repeats. Equal entries are not always repeated. Among all 5,500 compounds or so, about 2,000 (36%) were called active. About 18% were inconclusive and are not listed. Rule as the data show it: active = normalized growth mostly below about 0.91 (no sharp cut-off); inconclusive = no clear call, values can overlap the other calls; inactive = mostly above about 0.92. Some of the results follow.

Experiment: chemical genetic growth profiling, strain panel (AID 1159580);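 also: tested at 20 µM; growth read once vehicle control cultures reached saturation at 30 °C; 1 = growth at the plate median or of vehicle wells; lower values mean less growth of the strain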
Details: growth OD

Measured: normalized growth

CC1=C(/C=C/C(C)=C/C=C/C(C)=C\C(=O)O)C(C)(C)CCC1
inactive: S. cerevisiae deletion strains, locus YJR075W, strain HOC1, active compounds read low 0.962 and 1.01 | S. cerevisiae deletion strains, locus YKL009W, strain mrt4, active compounds read low 0.94 | S. cerevisiae deletion strains, locus YKL068W, active compounds read low 1 | S. cerevisiae deletion strains, locus YKL085W, strain MDH1 (second series), active compounds read low 0.941 | S. cerevisiae deletion strains, locus YKL085W, strain MDH1, active compounds read low 0.941 | S. cerevisiae deletion strains, locus YKL160W, strain elf1, active compounds read low 0.977 | S. cerevisiae deletion strains, locus YKL190W, strain CNB1, active compounds read low 0.989 | S. cerevisiae deletion strains, locus YKR001C, strain vps1, active compounds read low 0.942 | S. cerevisiae deletion strains, locus YKR026C, strain gcn3, active compounds read low 0.982 | S. cerevisiae deletion strains, locus YKR091W, strain srl3, active compounds read low 0.988 | S. cerevisiae deletion strains, locus YLL001W, strain dnm1, active compounds read low 0.93 | S. cerevisiae deletion strains, locus YLL026W, active compounds read low 0.966 | S. cerevisiae deletion strains, locus YLL041C, strain sdh2, active compounds read low 0.99 | S. cerevisiae deletion strains, locus YLR027C, strain aat2, active compounds read low 0.958 | S. cerevisiae deletion strains, locus YLR039C, strain RIC1, active compounds read low 0.866 | S. cerevisiae deletion strains, locus YLR058C, strain SHM2, active compounds read low 1 | S. cerevisiae deletion strains, locus YLR102C, strain apc9, active compounds read low 1 | S. cerevisiae deletion strains, locus YLR113W, strain HOG1, active compounds read low 1.08 | S. cerevisiae deletion strains, locus YLR221C, strain rsa3, active compounds read low 1.02 | S. cerevisiae deletion strains, locus YLR258W, strain gsy2, active compounds read low 0.992 | S. cerevisiae deletion strains, locus YLR262C, strain YPT6 (second series), active compounds read low 0.925 | S. cerevisiae deletion strains, locus YLR262C, strain YPT6, active compounds read low 0.875 | S. cerevisiae deletion strains, locus YLR268W, strain sec22, active compounds read low 0.966 | S. cerevisiae deletion strains, locus YLR320W, strain mms22, active compounds read low 0.993 | S. cerevisiae deletion strains, locus YLR330W, strain CHS5, active compounds read low 1.01 | S. cerevisiae deletion strains, locus YLR342W, strain FKS1 (second series), active compounds read low 0.952 | S. cerevisiae deletion strains, locus YLR342W, strain FKS1, active compounds read low 0.953 | S. cerevisiae deletion strains, locus YLR357W, strain rsc2, active compounds read low 0.982 | S. cerevisiae deletion strains, locus YLR370C, strain arc18, active compounds read low 0.996 | S. cerevisiae deletion strains, locus YLR371W, strain rom2, active compounds read low 1.01 | S. cerevisiae deletion strains, locus YLR384C, strain iki3, active compounds read low 0.973 | S. cerevisiae deletion strains, locus YLR418C, strain cdc73, active compounds read low 0.846 | S. cerevisiae deletion strains, locus YML016C, strain PPZ1, active compounds read low 1 | S. cerevisiae deletion strains, locus YML032C, strain rad52, active compounds read low 0.978 | S. cerevisiae deletion strains, locus YML120C, strain ndi1, active compounds read low 0.977 | S. cerevisiae deletion strains, locus YML124C, strain tub3, active compounds read low 0.998 | S. cerevisiae deletion strains, locus YMR058W, strain fet3, active compounds read low 0.978 | S. cerevisiae deletion strains, locus YMR078C, strain ctf18, active compounds read low 0.998 | S. cerevisiae deletion strains, locus YMR125W, strain sto1, active compounds read low 1.01 | S. cerevisiae deletion strains, locus YMR129W, active compounds read low 0.987 | S. cerevisiae deletion strains, locus YMR205C, strain PFK2, active compounds read low 0.971 | S. cerevisiae deletion strains, locus YMR223W, strain ubp8, active compounds read low 0.976 | S. cerevisiae deletion strains, locus YMR231W, strain pep5, active compounds read low 0.98 | S. cerevisiae deletion strains, locus YMR263W, strain SAP30, active compounds read low 0.956 | S. cerevisiae deletion strains, locus YMR307W, strain GAS1, active compounds read low 0.909 and 1.05 | S. cerevisiae deletion strains, locus YNL067W, strain RPL9B, active compounds read low 0.951 | S. cerevisiae deletion strains, locus YNL071W, strain lat1, active compounds read low 0.994 | S. cerevisiae deletion strains, locus YNL128W, strain TEP1, active compounds read low 0.985 | S. cerevisiae deletion strains, locus YNL153C, strain GIM3, active compounds read low 0.933 | S. cerevisiae deletion strains, locus YNL175C, strain NOP13, active compounds read low 1.02 | S. cerevisiae deletion strains, locus YNL183C, strain NPR1, active compounds read low 0.952 | S. cerevisiae deletion strains, locus YNL197C, strain WHI3, active compounds read low 1.03 | S. cerevisiae deletion strains, locus YNL209W, strain ssb2, active compounds read low 0.988 | S. cerevisiae deletion strains, locus YNL224C, strain SQS1, active compounds read low 1.01 | S. cerevisiae deletion strains, locus YNL233W, strain BNI4, active compounds read low 0.947 | S. cerevisiae deletion strains, locus YNL248C, strain rpa49, active compounds read low 1.02 | S. cerevisiae deletion strains, locus YNL250W, strain rad50, active compounds read low 0.992 | S. cerevisiae deletion strains, locus YNL271C, strain bni1, active compounds read low 0.994 | S. cerevisiae deletion strains, locus YNL298W, strain CLA4, active compounds read low 0.979 | S. cerevisiae deletion strains, locus YNL307C, strain MCK1, active compounds read low 0.931 | S. cerevisiae deletion strains, locus YNL322C, strain KRE1 (second series), active compounds read low 0.986 | S. cerevisiae deletion strains, locus YNL322C, strain KRE1, active compounds read low 0.997 and 1.03 | S. cerevisiae deletion strains, locus YNR049C, strain mso1, active compounds read low 0.988 | S. cerevisiae deletion strains, locus YNR052C, strain pop2, active compounds read low 1.01 | S. cerevisiae deletion strains, locus YOL006C, strain TOP1, active compounds read low 0.909 | S. cerevisiae deletion strains, locus YOL012C, strain htz1 0.855 | S. cerevisiae deletion strains, locus YOL147C, strain pex11, active compounds read low 0.995 | S. cerevisiae deletion strains, locus YOR001W, strain rrp6, active compounds read low 0.965 | S. cerevisiae deletion strains, locus YOR061W, strain CKA2, active compounds read low 1.01 | S. cerevisiae deletion strains, locus YOR069W, strain VPS5, active compounds read low 1.01 | S. cerevisiae deletion strains, locus YOR070C, strain gyp1, active compounds read low 0.996 | S. cerevisiae deletion strains, locus YOR080W, strain dia2, active compounds read low 0.986 | S. cerevisiae deletion strains, locus YOR083W, strain WHI5 (second series), active compounds read low 1.03 | S. cerevisiae deletion strains, locus YOR083W, strain WHI5, active compounds read low 0.954 | S. cerevisiae deletion strains, locus YOR106W, strain vam3, active compounds read low 0.927 | S. cerevisiae deletion strains, locus YOR136W, strain idh2, active compounds read low 0.991 | S. cerevisiae deletion strains, locus YOR144C, strain elg1, active compounds read low 1.01 | S. cerevisiae deletion strains, locus YOR184W, strain ser1, active compounds read low 0.95 | S. cerevisiae deletion strains, locus YOR231W, strain MKK1, active compounds read low 1.05 | S. cerevisiae deletion strains, locus YOR265W, strain rbl2, active compounds read low 0.987 | S. cerevisiae deletion strains, locus YOR270C, strain vph1, active compounds read low 0.835 | S. cerevisiae deletion strains, locus YOR290C, strain snf2, active compounds read low 1.01 | S. cerevisiae deletion strains, locus YOR316C, strain cot1, active compounds read low 1.01 | S. cerevisiae deletion strains, locus YPL051W, strain arl3, active compounds read low 0.983 | S. cerevisiae deletion strains, locus YPL055C, strain LGE1, active compounds read low 0.918 | S. cerevisiae deletion strains, locus YPL078C, strain atp4, active compounds read low 0.947 | S. cerevisiae deletion strains, locus YPL106C, strain sse1, active compounds read low 1.02 | S. cerevisiae deletion strains, locus YPL240C, strain hsp82, active compounds read low 0.977 | S. cerevisiae deletion strains, locus YPL241C, strain CIN2, active compounds read low 1.01 | S. cerevisiae deletion strains, locus YPL256C, strain CLN2, active compounds read low 1.04 | S. cerevisiae deletion strains, locus YPR119W, strain clb2, active compounds read low 1 | S. cerevisiae deletion strains, locus YPR141C, strain kar3, active compounds read low 0.989 | S. cerevisiae deletion strains, locus YPR163C, strain tif3, active compounds read low 1 | S. cerevisiae deletion strains, locus YPR167C, strain met16, active compounds read low 1 | S. cerevisiae deletion strains, strain wtn01, active compounds read low 0.956 | S. cerevisiae strains, strain wild type, active compounds read low 0.975
